Source: PubChem BioAssay (NCATS)
Where “and” joins values, the source holds several entries; their conditions need not be identical. Equal values may be shown once. Inconclusive results are not listed. Where a call stands in place of a potency, no number is given. Some structures have more than one record in an assay (separate samples or runs), and their calls can disagree. Calls of active or inactive are those of the source. Calls come from the whole dose curve; as a rule, active = well fitted curve in the direction sought with a large enough effect; inconclusive = small, poorly fitted or top-dose-only effect, or another doubt; inactive = no such curve, though single readings can be large; an effect the other way counts as inactive or inconclusive.

Key:
[1] = Identifying Small Molecule Inhibitors of Pancreatic Cancer Stem Cells (Panc1, Adherent) (AID 1259362); details: Potency: viability
In short: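 Luminescent ATP readout (CellTiter-Glo) quantifies surviving cells after a 48 h drug incubation. Normalization uses DMSO wells as no inhibition and media-only wells as full inhibition; bortezomib served as positive control.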

[2] = P-glycoprotein substrates identified in KB-8-5-11 adenocarcinoma cell line, qHTS therapeutic library screen (AID 1346987); note: nearly all actives have a fitted effect of over 65% in size
In short: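 KB-8-5-11: colchicine-selected sub-line of KB-3-1 over-expressing P-gp; assay medium lacked colchicine. 72 h drug exposure at 37 degree C, CellTiter-Glo.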

[3] = NS1 protein of Zika virus - qHTS assay to identify small molecule inhibitors in human HEK 293 cells (AID 1347053); note: nearly all actives have a fitted effect of over 55% in size
In short: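 HEK 293; 20 h pre-culture, 37 C/5% CO2; cpd 1 h pre-infection; ZIKV MR766, MOI = 0.5, 24 h, 37 C; TR-FRET NS1 readout (two anti-NS1 Abs); norm. to no-virus vs infected.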

[4] = qHTS of pediatric cancer cell lines to identify multiple opportunities for drug repurposing: Primary screen for TC32 cells (AID 1347089); note: nearly all actives have a fitted effect of over 60% in size
In short: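 Luminescent ATP read-out (CellTiter-Glo) of metabolically active TC32 cells after 48 h exposure. Concentration-response curves came from 11-point (MIPE, 0.78 nM–46 µM) or 8-point (NPC, 0.59 nM–46 µM) primary titrations; follow-up used 11 points.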

[5] = qHTS of pediatric cancer cell lines to identify multiple opportunities for drug repurposing: Primary screen for SJ-GBM2 cells (AID 1347091)
In short: (§1)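 Eight- or eleven-point concentration series, 48 h treatment at 37 degrees C in growth media; readout CellTiter-Glo luminescence. Potency and efficacy were taken from the concentration-response curves.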

[6] = qHTS of pediatric cancer cell lines to identify multiple opportunities for drug repurposing: Primary screen for A673 cells (AID 1347092); note: nearly all actives have a fitted effect of over 45% in size
In short: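 Cell viability of A673 measured by CellTiter-Glo ATP luminescence after 48 hours compound exposure. Dilution series spanned 0.78 nM to 46 µM (MIPE, 11-point) or 0.59 nM to 46 µM (NPC, 8-point); bortezomib 2.3 uM positive control.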

[7] = qHTS of pediatric cancer cell lines to identify multiple opportunities for drug repurposing: Primary screen for SK-N-MC cells (AID 1347093)
In short: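 Metabolically active cells were quantified by ATP-dependent luminescence (CellTiter-Glo, 15 min at room temperature) following 48 h treatment. Cells had been plated at 500-1,000 per well and settled for 5 h beforehand.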

[8] = qHTS of pediatric cancer cell lines to identify multiple opportunities for drug repurposing: Primary screen for NB-EBc1 cells (AID 1347095)
In short: (§2)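 CRCs from 8- or 11-point titrations (lowest final 0.59 nM NPC, 0.78 nM MIPE). Cell viability: CellTiter-Glo after 48 h incubation, 15 min room-temperature development, luminescence imaging.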

[9] = qHTS of pediatric cancer cell lines to identify multiple opportunities for drug repurposing: Primary screen for U-2 OS cells (AID 1347096); note: nearly all actives have a fitted effect of over 50% in size
In short: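 Cells (500-1,000/well) in growth media were settled 5 h at 37 degrees C, then given compounds for 48 h. Viability was read as CellTiter-Glo luminescence. Primary runs used MIPE at 11 points (0.78 nM-46 µM) and NPC at 8 points (0.59 nM-46 µM); follow-ups used 11 points.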

[10] = qHTS of pediatric cancer cell lines to identify multiple opportunities for drug repurposing: Primary screen for DAOY cells (AID 1347090); note: nearly all actives have a fitted effect of over 55% in size
In short: as §1

[11] = qHTS of pediatric cancer cell lines to identify multiple opportunities for drug repurposing: Primary screen for BT-37 cells (AID 1347094)
In short: as §2

[12] = qHTS of pediatric cancer cell lines to identify multiple opportunities for drug repurposing: Primary screen for Saos-2 cells (AID 1347097); note: nearly all actives have a fitted effect of over 40% in size
In short: as §2

[13] = P-glycoprotein substrates identified in KB-3-1 adenocarcinoma cell line, qHTS therapeutic library screen (AID 1346986); note: nearly all actives have a fitted effect of over 60% in size;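 note: potency is for cytotoxicity meaning loss of cell viability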
In short: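 KB-3-1 parental cells and P-gp-overexpressing KB-8-5-11 (colchicine omitted during assay) plated at 500 cells/well, dosed in dose-response, incubated 72 h at 37 degree C. CellTiter-Glo luminescence read; KB-8-5-11 also tested with tariquidar.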
Potency is the fitted concentration of half-maximal effect.

With `CC(C)(C)c1[nH]cnc1C=c1[nH]c(=O)c(=Cc2ccccc2)[nH]c1=O` the Potency [1] was 0.0187 µM (active), the Potency [2] was 2.4 nM (active) and the Potency [3] was 0.003 µM (active). The Potency [4] was 0.0068 µM (active), the Potency [5] was 0.001 µM (active) and the Potency [6] was 0.001 µM (active). The Potency [7] was 0.001 µM (active), the Potency [8] was 0.001 µM (active) and the Potency [9] was 42.9 µM (active).

For `CCCCCCCCCCCCCC(=O)N[C@H](CO)[C@H](O)c1ccc([N+](=O)[O-])cc1`, the Potency [1] was “inactive”, the Potency [2] was “inactive” and the Potency [4] was “inactive”. The Potency [10] was “inactive”, the Potency [7] was 18.7 µM (active) and the Potency [11] was 13.7 µM (active). For the same compound, the Potency [9] was “inactive” and the Potency [12] was 18.7 µM (active).

For `COc1nccc(-c2c(-c3ccc(F)cc3)ncn2C2CCNCC2)n1`, the Potency [13] was “inactive”, the Potency [2] was “inactive” and the Potency [3] was “inactive”. For the same compound, the Potency [4] was “inactive”, the Potency [10] was “inactive” and the Potency [7] was “inactive”. For the same compound, the Potency [8] was “inactive” and the Potency [9] was “inactive”.

With `CCC=CC[C@H]1C(=O)CC[C@@H]1CC(=O)OC` the Potency [13] was “inactive”, the Potency [2] was “inactive” and the Potency [3] was “inactive”. For the same compound, the Potency [4] was “inactive”, the Potency [10] was “inactive” and the Potency [5] was “inactive”. The Potency [6] was “inactive”, the Potency [11] was “inactive” and the Potency [8] was “inactive”. The Potency [9] was “inactive” and the Potency [12] was “inactive”.

In the case of `CCC(=O)N1CCN(c2ccc(-n3c(=O)ccc4cnc5ccc(-c6cnc7ccccc7c6)cc5c43)cc2C(F)(F)F)CC1`, the Potency [13] is reported as 0.075 µM (active), the Potency [2] is reported as 41.8 nM (active) and 133 nM (active) and the Potency [4] is reported as 0.0739 µM (active). For the same compound, the Potency [5] was 0.0187 µM (active), the Potency [6] was 0.0118 µM (active) and the Potency [7] was 0.0053 µM (active). For the same compound, the Potency [11] was 0.0217 µM (active) and the Potency [8] was 0.0662 µM (active).

For `CN(C)c1nc(Cc2ccc(NC(=O)c3ccc(C(F)(F)F)cc3)cc2)nc(N(C)C)c1CC(=O)O`, the Potency [13] was “inactive”, the Potency [3] was “inactive” and the Potency [4] was “inactive”. For the same compound, the Potency [10] was “inactive”, the Potency [5] was “inactive” and the Potency [6] was “inactive”. For the same compound, the Potency [11] was “inactive”, the Potency [8] was “inactive” and the Potency [9] was “inactive”. The Potency [12] was “inactive”.

In the case of `O=C(O)CCNc1cc(N2CCc3ccccc3CC2)nc(-c2ccccn2)n1`, the Potency [13] is reported as “inactive”, the Potency [2] is reported as “inactive” and the Potency [5] is reported as “inactive”. For the same compound, the Potency [6] was 18.7 µM (active), the Potency [7] was 23.5 µM (active) and the Potency [8] was 23.5 µM (active).

With `COc1cc(Nc2nc3ccccc3nc2NS(=O)(=O)c2ccc(NC(=O)c3ccc(C)c(OC)c3)cc2)cc(OC)c1` the Potency [13] was “inactive”, the Potency [2] was “inactive” and the Potency [3] was “inactive”. The Potency [10] was 23.5 µM (active), the Potency [5] was 23.5 µM (active) and the Potency [6] was 23.5 µM (active). The Potency [7] was 26.4 µM (active) and the Potency [8] was 26.4 µM (active).

In the case of `O=c1[nH]c(=O)n([C@H]2C[C@@H](O)[C@@H](CO)O2)cc1I`, the Potency [13] is reported as “inactive”, the Potency [2] is reported as “inactive” and the Potency [3] is reported as “inactive”. The Potency [10] was “inactive”, the Potency [5] was “inactive” and the Potency [6] was “inactive”. For the same compound, the Potency [7] was “inactive”, the Potency [11] was “inactive” and the Potency [8] was “inactive”. The Potency [9] was “inactive”.

With `COc1ccc2ccc(=O)oc2c1CC=C(C)C` the Potency [13] was “inactive”, the Potency [2] was “inactive” and the Potency [4] was “inactive”. The Potency [5] was “inactive”, the Potency [7] was 9.35 µM (active) and the Potency [12] was 18.7 µM (active).

With `Nc1[nH]nc2nnc(-c3c(-c4ccccc4)nn4ccccc34)cc12` the Potency [13] was “inactive”, the Potency [2] was “inactive” and the Potency [4] was “inactive”. The Potency [10] was 2.96 µM (active), the Potency [6] was 1.48 µM (active) and the Potency [7] was 0.0332 µM (active). The Potency [11] was 2.73 µM (active), the Potency [8] was 3.32 µM (active) and the Potency [12] was 9.35 µM (active).

For `CCCCCCCCCCCCCCCC(=O)O[C@H]1[C@@H](O)[C@@H](O)[C@@H]([C@H](NC(=O)[C@@H]2C[C@@H](CCC)CN2C)[C@H](C)Cl)O[C@@H]1SC`, the Potency [13] was “inactive”, the Potency [2] was “inactive” and the Potency [3] was “inactive”. The Potency [4] was “inactive”, the Potency [5] was “inactive” and the Potency [7] was 18.7 µM (active). For the same compound, the Potency [11] was “inactive”, the Potency [8] was “inactive” and the Potency [9] was “inactive”. The Potency [12] was “inactive”.

With `CN(C)c1ccccc1CN1CCCN(Cc2ccccc2N(C)C)C1c1ccncc1` the Potency [13] was “inactive”, the Potency [2] was “inactive” and the Potency [3] was 11.8 µM (active). The Potency [4] was “inactive”, the Potency [6] was 18.7 µM (active) and the Potency [8] was 20.9 µM (active).

For `Cc1ccccc1C(C(=O)NC1CCCCC1)N(C(=O)CNc1ccc(C#N)cc1)c1cccc(F)c1` (centres undefined), the Potency [13] was “inactive”, the Potency [2] was “inactive” and the Potency [4] was “inactive”. The Potency [10] was “inactive”, the Potency [6] was “inactive” and the Potency [7] was “inactive”. The Potency [11] was “inactive”, the Potency [8] was 23.5 µM (active) and the Potency [9] was “inactive”.

With `C[C@@H](NC(=O)c1ncnc(N)c1Cl)c1ncc(C(=O)Nc2cc(C(F)(F)F)c(Cl)cn2)s1` the Potency [13] was “inactive”, the Potency [2] was “inactive” and the Potency [3] was “inactive”. The Potency [4] was “inactive”, the Potency [6] was 18.7 µM (active) and the Potency [7] was 16.6 µM (active). For the same compound, the Potency [8] was 14.8 µM (active) and the Potency [9] was “inactive”.

With `Nc1ncnc2c1ncn2[C@@H]1O[C@H](CO)[C@@H](O)[C@@H]1O` the Potency [13] was “inactive”, the Potency [2] was “inactive” and the Potency [3] was “inactive”. For the same compound, the Potency [10] was 4.69 µM (active), the Potency [5] was 2.35 µM (active) and the Potency [6] was 0.935 µM (active). The Potency [11] was 5.44 µM (active), the Potency [8] was 3.32 µM (active) and the Potency [9] was 14.8 µM (active). For the same compound, the Potency [12] was 2.96 µM (active).

For `CSc1cccc(Nc2ncc3cc(-c4c(Cl)cccc4Cl)c(=O)n(C)c3n2)c1`, the Potency [13] was 2.06 µM (active), the Potency [2] was “inactive and 1.3 µM (active)” and the Potency [4] was “inactive”. For the same compound, the Potency [5] was 0.418 µM (active), the Potency [7] was 0.0935 µM (active) and the Potency [8] was 0.372 µM (active). For the same compound, the Potency [12] was 0.118 µM (active).

In the case of `CN(C)c1ccc(-c2nc3ncc(Cl)c(N4CCN(CC(=O)Nc5nccs5)CC4)c3[nH]2)cc1`, the Potency [13] is reported as “inactive”, the Potency [2] is reported as “inactive” and the Potency [5] is reported as 14.8 µM (active). The Potency [8] was 2.35 µM (active), the Potency [9] was “inactive” and the Potency [12] was 14.8 µM (active).
